High-throughput results: PubChem, National Center for Advancing Translational Sciences (NCATS)
Only some compounds are listed: those with a hit (about 8% of all), similar ones and a draw of the others.
SW480 rerep = inducers of DNA re-replication in SW480 colon cancer cells. SW480 DNA re-replication, Hoechst DNA content imaging, 48 h. 340,000 tested, 1.8% active. Potency, µM (highest dose often 46.1 µM), hits mostly activators; also: nearly all actives have a fitted effect of over 55% in size
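Treated cells incubate 48 hr (37 C, 5% CO2), are stained 40 min with Hoechst, and nuclear fluorescence is enumerated; a rise in nuclei with high DNA signal marks re-replication.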
MCF10A rereplic = DNA re-replication induction in MCF 10a cells; MCF 10A DNA re-replication, Hoechst nuclear intensity, 48 h; 350,000 tested, 2.9% active; Potency, µM (top dose mostly 46.1 µM), hits mostly activators; AID 624296; also: nearly all actives have a fitted effect of over 50% in size
HT1080NT lethal = kills 2HG-producing HT-1080-NT fibrosarcoma cells; Potency, µM (doses to about 46.1 µM), most hits filed as cytotoxic; HT-1080-NT fibrosarcoma viability, CellTiter-Glo ATP luminescence, 48 h; 360,000 tested, 1.6% active; AID 686970;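 also: NT is the 2HG producing partner of a matched IDH1 knockdown line; nearly all actives have a fitted effect of over 55% in size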
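Toxicity toward the 2HG-producing NT line was scored as %Activity, normalised to DMSO and no-cell wells, from CellTiter-Glo luminescence after 48 hours' treatment.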
KB-3-1 tox = kills parental KB-3-1 adenocarcinoma cells; KB-3-1 viability, CellTiter-Glo ATP luminescence, 72 h; 400,000 tested, 1.4% active; Potency, µM (series often up to 46.1 µM), hits mostly cytotoxic; also: nearly all actives have a fitted effect of over 60% in size
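Cytotoxicity measured as CellTiter-Glo luminescence after 72 h at 37 C. Compound titrations were pinned onto drug-naive KB-3-1 parental adenocarcinoma cells grown in DMEM with 10% FBS, and normalized data fitted to concentration-response curves.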
HT1080 IDH1KD tx = kills HT-1080 cells with IDH1 knockdown | HT-1080 IDH1 knockdown viability, ATP luminescence, 48 h | Potency, µM (highest dose often 46.1 µM), actives largely listed as cytotoxic | 360,000 tested, 2% active | AID 686971
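Cytotoxicity counter-line: IDH1KD HT-1080, 48 h, CellTiter-Glo. Curves classed by r2, magnitude and activity.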
KB-V1 cytotox = KB-V1 MDR subline cytotoxicity; KB-V1 MDR cells viability, CellTiter-Glo, 72 h; Potency, µM (doses to about 46.1 µM), usual class: cytotoxic; 400,000 tested, 3.4% active; also: nearly all actives have a fitted effect of over 60% in size
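Potencies derive from concentration-effect curves fitted to normalized luminescence (CellTiter-Glo) of KB-V1 cells treated for 72 h at 37 degrees C in phenol-red-free DMEM containing 10% FBS.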
Each line names hits and unclear results; the compound was inactive in the other large screens; ! = not confirmed by another sample. Calls follow the shape of the dose curve; as a rule, active = well fitted curve in the direction sought with a large enough effect; inconclusive = small, poorly fitted or top-dose-only effect, or another doubt; inactive = no such curve, though single readings can be large; an effect the other way counts as inactive or inconclusive.

COc1ccc(N2CCN(C(=O)c3ccc(CS(=O)(=O)c4ccccc4C)o3)CC2)cc1	HT1080 IDH1KD tx inconclusive, KB-V1 cytotox inconclusive
NS(=O)(=O)c1ccc(NC(=O)c2ccc(S(=O)(=O)N3CCc4ccccc43)cc2)cc1	KB-V1 cytotox inconclusive
O=C(Cn1cnc2c(oc3nc4c(cc32)CCCC4)c1=O)Nc1ccccc1	SW480 rerep inconclusive, MCF10A rereplic inconclusive
COc1ccc2[nH]c3c4c(ccc3c2c1)C(=O)C=CC4=O	SW480 rerep 3.3µM, MCF10A rereplic inconclusive, HT1080NT lethal 13µM, KB-3-1 tox 9.2µM, HT1080 IDH1KD tx 16µM
Cc1csc(NC(=O)c2nc(-c3ccccc3)n(-c3ccccc3)n2)n1	KB-3-1 tox inconclusive, KB-V1 cytotox 10.3µM
Cc1c(C(=O)NCCc2ccccc2)oc2ccccc12	none
COC(C)(C)[C@H](O)COc1c2ccoc2cc2oc(=O)ccc12	none
CCc1ccc(-n2c(=O)c3c4c(sc3n(Cc3ccc(C)cc3)c2=O)CCC4)cc1	none (no result: SW480 rerep, MCF10A rereplic, HT1080NT lethal, HT1080 IDH1KD tx)
Cc1cc(C)cc(NS(=O)(=O)c2ccc(-c3cnc(C4CC4)o3)cc2)c1	MCF10A rereplic inconclusive, HT1080NT lethal 1.3µM, KB-3-1 tox 1.2µM, HT1080 IDH1KD tx 0.65µM, KB-V1 cytotox 4.1µM
COc1ccc(/C(O)=C(\C#N)c2nc3ccccc3n2C)cc1OC	KB-V1 cytotox 5.8µM
COc1ccccc1-c1csc(C(C)(O)c2ccccc2)n1 (configuration not stated)	none (no result: SW480 rerep, MCF10A rereplic)
COc1ccc2[nH]c(=O)c(CN(C(=O)c3cccnc3)c3ccc(C)c(C)c3)cc2c1	none
C[C@H](N)c1nnc(SCC(N)=O)o1	KB-V1 cytotox inconclusive
Cc1c(C(=S)Nc2ccccc2)cnn1-c1ccc([N+](=O)[O-])cc1	KB-3-1 tox inconclusive, KB-V1 cytotox 18µM (no result: SW480 rerep)
O=S1(=O)CCOC[C@H](Cc2ccccc2)N1Cc1cccc(C(F)(F)F)c1	SW480 rerep inconclusive, KB-V1 cytotox inconclusive
Cc1cccc(NC(=O)N2CCC(c3nc4ccccc4o3)CC2)c1	KB-V1 cytotox 18µM
CCOc1ccc(Nc2nc(N3CCOCC3)nc(N3CCOCC3)n2)cc1	none
Fc1ccc(N2C(=S)SC(=Nc3ccccc3)C2=Nc2ccccc2)cc1	none
COc1cccc2c1N1C(=O)c3c(C(=O)O)cccc3C1CC2(C)C (configuration not stated)	none
Cc1ccc(-c2nn(-c3ccccc3)c3c2cnc2ccccc23)cc1C	none (no result: SW480 rerep, MCF10A rereplic, HT1080NT lethal, HT1080 IDH1KD tx)
Clc1ccc(Nc2nc(NCCN3CCOCC3)nc(N3CCOCC3)n2)cc1	SW480 rerep 9.2µM, MCF10A rereplic inconclusive, HT1080NT lethal inconclusive, KB-3-1 tox inconclusive, KB-V1 cytotox inconclusive
COc1cccc(/C=N/NC(=O)COc2cccc3cccnc23)c1O	SW480 rerep 13µM, MCF10A rereplic inconclusive, KB-3-1 tox inconclusive, HT1080 IDH1KD tx 18µM
CCCn1c(=N)c(S(=O)(=O)c2ccccc2)cc2c(=O)n3ccccc3nc21	MCF10A rereplic 18µM
COc1ccc(CCN2CC(C(=O)NCC(c3ccccc3)N(C)C)CC2=O)cc1OC (configuration not stated)	KB-3-1 tox inconclusive
Cc1ccc(C)c(N2CCN(C(=O)c3ccc(CS(=O)Cc4ccc(Cl)cc4)o3)CC2)c1 (configuration not stated)	SW480 rerep 16µM, MCF10A rereplic inconclusive, KB-V1 cytotox inconclusive
CCn1cc(C(=O)NCc2ccco2)c(=O)c2cc(S(=O)(=O)N3CC(C)CC(C)C3)ccc21 (configuration not stated)	HT1080NT lethal 4.1µM, KB-3-1 tox 5.8µM, HT1080 IDH1KD tx 5.8µM, KB-V1 cytotox inconclusive
COc1ccc(-c2cnc3c(NC=O)cc(-c4ccccc4OC)cn23)cc1OC	HT1080NT lethal 0.0461µM, KB-3-1 tox 0.184µM, HT1080 IDH1KD tx 0.184µM, KB-V1 cytotox 1.16µM (no result: SW480 rerep, MCF10A rereplic)
Cc1ccccc1CN1[C@@H](Cc2ccccc2)COCCS1(=O)=O	MCF10A rereplic inconclusive
Cc1nn(C)cc1C(=O)/C=C/c1ccc([N+](=O)[O-])cc1	SW480 rerep inconclusive, MCF10A rereplic inconclusive, HT1080NT lethal 23.1µM, KB-3-1 tox inconclusive, HT1080 IDH1KD tx inconclusive, KB-V1 cytotox inconclusive
Cc1ccc2nc(N)nnc2c1	KB-V1 cytotox inconclusive (no result: SW480 rerep, MCF10A rereplic)
CN1N=C2c3ccccc3CCCC2C1c1ccc(F)cc1 (configuration not stated)	SW480 rerep 20.6µM, MCF10A rereplic inconclusive
CC[C@]12c3[nH]c4cc(CCC(=O)N(C)C)ccc4c3CCN1C(=O)[C@@H](CC(=O)NC/C=C(\C)CCC=C(C)C)C[C@@H]2C(=O)N1CCN(C(=O)c2ccco2)CC1	SW480 rerep inconclusive, MCF10A rereplic inconclusive, HT1080NT lethal inconclusive, KB-3-1 tox inconclusive, HT1080 IDH1KD tx 21µM
C/C(CC(=O)Nc1cc(C)ccn1)=N\NC(=O)c1ccncc1	KB-V1 cytotox inconclusive
O=C(O)CSc1nc2ccccc2nc1N1CCCCC1	none (no result: SW480 rerep, MCF10A rereplic, HT1080NT lethal, HT1080 IDH1KD tx)
Cc1cccc(OCCC(=O)OC(C)C(=O)Nc2ccc(Cl)cn2)c1 (configuration not stated)	none
COc1ccc(-c2ccnc(-c3ccncc3)n2)cc1	SW480 rerep 20.6µM, KB-3-1 tox inconclusive
CC(=O)Nc1ccc(N/C(N)=N/c2nc(C)cc(C)n2)cc1	none
Cc1ccccc1CS(=O)(=O)c1cnc2ccccc2n1	SW480 rerep inconclusive, MCF10A rereplic 18µM, HT1080NT lethal 23µM, HT1080 IDH1KD tx inconclusive, KB-V1 cytotox inconclusive
Cc1ccc2nc(-c3ccc(NC(=O)C(F)(F)F)cc3)sc2c1	KB-3-1 tox inconclusive (no result: SW480 rerep, MCF10A rereplic, HT1080NT lethal, HT1080 IDH1KD tx)
O=C(Nc1ccc2c(c1)OCO2)c1ccc(NC2CC2)c([N+](=O)[O-])c1	SW480 rerep inconclusive, MCF10A rereplic inconclusive, HT1080NT lethal inconclusive, KB-3-1 tox inconclusive, KB-V1 cytotox 15µM
O=c1c2ccc(Cl)cc2nc2n1CC/C2=C\c1cccc(O)c1	SW480 rerep inconclusive, MCF10A rereplic inconclusive, KB-3-1 tox inconclusive, KB-V1 cytotox inconclusive
CCOc1ccc(NC(=O)CSc2nnc(CNC(=O)c3c(F)cccc3Cl)o2)cc1	none (no result: SW480 rerep, MCF10A rereplic, HT1080NT lethal, HT1080 IDH1KD tx)
CC(CNS(=O)(=O)c1ccccc1)Sc1ncccn1 (configuration not stated)	MCF10A rereplic inconclusive
CC1CCN(c2nc(Cl)nc(Nc3ccc([N+](=O)[O-])cc3)n2)CC1	MCF10A rereplic 5.17µM
Cn1c2ccccc2c2ncn(CCCN3CCOCC3)c(=O)c21	none
Fc1ccc(CNn2cnnc2SCc2ccc(F)cc2)cc1	HT1080 IDH1KD tx inconclusive, KB-V1 cytotox inconclusive
